In all, about 5,500 compounds went through this assay and about 2,000 (36%) were called active. Roughly 18% stayed inconclusive and do not appear here. Cut-off read from the data, not from the text of the source: active = normalized growth mostly below about 0.91 (no sharp cut-off); inconclusive = no clear call, values can overlap the other calls; inactive = mostly above about 0.92. This is one part of the list.
Test: chemical genetic growth profiling, strain panel (AID 1159580);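 note: tested at 20 µM; growth read once vehicle control cultures reached saturation at 30 °C; 1 = growth at the plate median or of vehicle wells; lower values mean less growth of the strain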
Conditions: S. cerevisiae deletion strains, growth OD

Measured: normalized growth

COc1cc(C(=O)NCCCCCC(=O)O)cc(OC)c1OC
inactive: locus YAL021C, strain ccr4, hits give low values 0.976 | locus YAL026C, strain drs2, hits give low values 0.981 | locus YAL030W, strain snc1, hits give low values 0.959 | locus YBL061C, strain skt5, hits give low values 0.973 | locus YBR009C, strain hhf1, hits give low values 0.977 | locus YBR023C, strain chs3, hits give low values 0.986 | locus YBR171W, strain sec66, hits give low values 0.97 | locus YBR231C, strain swc5, hits give low values 0.978 | locus YBR279W, strain paf1, hits give low values 0.979 | locus YCL011C, strain gbp2, hits give low values 0.977 | locus YCL016C, strain dcc1, hits give low values 0.982 | locus YCL061C, strain MRC1, hits give low values 0.995 | locus YCL069W, strain vba3, hits give low values 0.984 | locus YCR088W, strain abp1, hits give low values 0.986 | locus YDL005C, strain med2, hits give low values 0.973 | locus YDL040C, strain nat1, hits give low values 0.981 | locus YDR001C, strain nth1, hits give low values 0.969 | locus YDR069C, strain doa4, hits give low values 0.973 | locus YDR137W, strain rgp1, hits give low values 0.975 | locus YDR159W, strain sac3, hits give low values 0.966 | locus YDR195W, strain ref2 0.966 | locus YDR297W, strain sur2, hits give low values 0.962 | locus YDR334W, strain swr1, hits give low values 0.935 | locus YDR335W, strain msn5, hits give low values 0.975 | locus YDR392W, strain spt3, hits give low values 0.983 | locus YEL003W, strain gim4, hits give low values 0.98 | locus YEL037C, strain rad23, hits give low values 0.985 | locus YEL061C, strain CIN8 (second series), hits give low values 0.974 | locus YER015W, strain faa2, hits give low values 0.972 | locus YER016W, strain bim1, hits give low values 0.981 | locus YER111C, strain swi4, hits give low values 0.979 | locus YER155C, strain BEM2 (second series), hits give low values 0.969 | locus YFR010W, strain ubp6, hits give low values 0.966 | locus YGL167C, strain pmr1, hits give low values 0.986 | locus YGL173C, strain kem1, hits give low values 0.959 | locus YGL227W, strain vid30, hits give low values 0.976 | locus YGL240W, strain doc1, hits give low values 0.972 | locus YGL253W, strain hxk2, hits give low values 0.986 | locus YHR013C, strain ard1, hits give low values 0.973 | locus YHR027C, strain rpn1, hits give low values 0.964 | locus YHR030C, strain SLT2, hits give low values 0.972 | locus YHR079C, strain IRE1, hits give low values 0.974 | locus YHR142W, strain chs7, hits give low values 0.981 | locus YJL092W, strain hpr5, hits give low values 0.994 | locus YJL095W, strain BCK1 (second series), hits give low values 0.977 | locus YJL095W, strain BCK1, hits give low values 1.02 | locus YJL115W, strain asf1, hits give low values 0.975 | locus YJL129C, strain trk1, hits give low values 0.999 | locus YJL154C, strain vps35, hits give low values 0.97 | locus YJL164C, strain tpk1, hits give low values 0.998 | locus YJL166W, strain qcr8, hits give low values 0.974 | locus YJL187C, strain SWE1, hits give low values 0.983 | locus YJR066W, strain TOR1, hits give low values 0.923 | locus YKL160W, strain elf1, hits give low values 0.992 | locus YKR026C, strain gcn3, hits give low values 0.993 | locus YKR091W, strain srl3, hits give low values 0.984 | locus YLL001W, strain dnm1, hits give low values 0.998 | locus YLL026W, hits give low values 0.964 | locus YLL041C, strain sdh2, hits give low values 0.981 | locus YLR027C, strain aat2, hits give low values 0.977 | locus YLR113W, strain HOG1, hits give low values 1.01 | locus YLR221C, strain rsa3, hits give low values 0.991 | locus YLR258W, strain gsy2, hits give low values 0.987 | locus YLR262C, strain YPT6 (second series), hits give low values 0.962 | locus YLR320W, strain mms22, hits give low values 0.985 | locus YLR342W, strain FKS1, hits give low values 0.985 | locus YLR357W, strain rsc2, hits give low values 1.01 | locus YLR370C, strain arc18, hits give low values 0.973 | locus YLR384C, strain iki3, hits give low values 0.975 | locus YML120C, strain ndi1, hits give low values 0.987 | locus YMR058W, strain fet3, hits give low values 0.974 | locus YMR125W, strain sto1, hits give low values 0.979 | locus YMR129W, hits give low values 0.995 | locus YMR205C, strain PFK2, hits give low values 0.968 | locus YMR231W, strain pep5, hits give low values 0.991 | locus YNL071W, strain lat1, hits give low values 0.985 | locus YNL183C, strain NPR1, hits give low values 0.935 | locus YNL209W, strain ssb2, hits give low values 0.977 | locus YNL248C, strain rpa49, hits give low values 0.986 | locus YNL322C, strain KRE1 (second series), hits give low values 0.966 | locus YNR049C, strain mso1, hits give low values 0.976 | locus YOR001W, strain rrp6, hits give low values 0.977 | locus YOR070C, strain gyp1, hits give low values 0.978 | locus YOR080W, strain dia2, hits give low values 0.974 | locus YOR083W, strain WHI5, hits give low values 0.98 | locus YOR106W, strain vam3, hits give low values 0.979 | locus YOR231W, strain MKK1, hits give low values 0.99 | locus YOR265W, strain rbl2, hits give low values 0.973 | locus YOR270C, strain vph1, hits give low values 0.996 | locus YOR290C, strain snf2, hits give low values 0.976 | locus YPL051W, strain arl3, hits give low values 0.988 | locus YPL078C, strain atp4, hits give low values 0.98 | locus YPL106C, strain sse1, hits give low values 0.916 | locus YPL240C, strain hsp82, hits give low values 0.982 | locus YPL256C, strain CLN2, hits give low values 0.93

From PubChem BioAssay AID1159580 (chemical genetic matrix, 2015)
